A selection: hits, their analogues and other compounds. The true share with any hit is near 27%.
CYP2C9 act: CYP2C9 (human) activation. recombinant CYP2C9, luciferin-H conversion, luminescence; stronger effect = higher value; factor 1 = untreated enzyme, 0 = blocked. P11712. activation factor at 5 µM. hit rate 1.4% among 96,000;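 active means activation factor of 2 or more for CYP2C9 at a 5 µM dose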;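 further: 0 = sulfaphenazole-blocked wells and 1 = vehicle-only wells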
Target sequence (P11712 whole entry, looked up): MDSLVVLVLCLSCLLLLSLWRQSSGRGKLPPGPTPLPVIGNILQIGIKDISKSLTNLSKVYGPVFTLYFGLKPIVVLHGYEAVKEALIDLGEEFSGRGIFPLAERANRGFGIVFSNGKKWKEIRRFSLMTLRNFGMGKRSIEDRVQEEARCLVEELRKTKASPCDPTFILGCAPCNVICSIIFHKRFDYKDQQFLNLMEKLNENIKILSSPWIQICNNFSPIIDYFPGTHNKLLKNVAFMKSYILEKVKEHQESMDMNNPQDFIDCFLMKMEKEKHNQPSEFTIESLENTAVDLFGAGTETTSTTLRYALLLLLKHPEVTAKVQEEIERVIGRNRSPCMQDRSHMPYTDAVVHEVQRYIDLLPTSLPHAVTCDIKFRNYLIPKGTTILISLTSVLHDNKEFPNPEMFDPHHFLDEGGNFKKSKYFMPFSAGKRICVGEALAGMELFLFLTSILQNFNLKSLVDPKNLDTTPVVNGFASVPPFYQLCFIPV
sEH act: activators of human soluble epoxide hydrolase. purified human sEH enzymatic activity, activator screen. hit rate 0.04% among 91,000. activation, % at 2 µM. P34913; in the data active means activation above about 37%
CYP2C19 inhib: human CYP2C19 inhibition; P33261; CYP2C19 Supersomes, luciferin-H EGE luminescence, 30 min; inhibition, % at 5 µM; hit rate 21% among 96,000; AID 778;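 active means CYP2C19 inhibition above a set limit at 5 µM in the primary screen, cut at about 50% in these data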;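 further: plate controls were negative control wells for no effect and 2.5 mM tranylcypromine positive control for full effect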
sEH inh: soluble epoxide hydrolase (human) inhibition; P34913; recombinant human sEH enzymatic activity assay; inhibition, % at 2 µM; hit rate 0.34% among 91,000; in the data active means inhibition above about 80%
CYP2C19 activ: cytochrome P450 2C19 (human) activation | activation factor at 5 µM | 96,000 tested, under 10 active | recombinant CYP2C19, luciferin-H EGE luminescence; stronger effect = higher value; 0 = fully inhibited enzyme, 1 = untreated enzyme | P33261;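 active means activation factor of at least 2 at 5 µM in the primary screen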;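 further: 0 = wells with 2.5 mM tranylcypromine and 1 = vehicle-only wells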
CYP2C9 inhib: blocks human cytochrome P450 2C9. P11712. CYP2C9 Supersomes, luciferin-H conversion, luminescence. inhibition, % at 5 µM. hit rate 20% among 96,000;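 active means blocking of liver enzyme CYP2C9 beyond about 50% at 5 µM, limit read from the data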
* marks the source's active call; other numbers are inactive results; . = no result given.

SMILES	CYP2C9 act	sEH act	CYP2C19 inhib	sEH inh	CYP2C19 activ	CYP2C9 inhib
c1ccc(CNc2nnnn2-c2ccccc2)cc1	.	-1	.	6	.	.
COc1cc(C=O)cc(OC)c1OS(=O)(=O)c1ccc(NC(C)=O)cc1	2.8*	-16	91*	15	0.1	-182
COC(=O)c1ccc(CSc2ncn[nH]2)o1	1.1	-16	24	16	0.8	-10
CCCOc1ccc(C(=O)Nc2ccccc2[N+](=O)[O-])cc1	.	2	.	-4	.	.
O=C(Cc1ccccc1)NCCCc1ccccc1	0.6	-26	68*	26	0.3	36
COc1ccc(C2/C(=C(\O)c3ccc4c(c3)OCCO4)C(=O)C(=O)N2Cc2ccco2)c(OC)c1 (stereo unspecified)	.	13	.	-13	.	.
C[C@@H]1C[C@H](Nc2ccccc2)c2ccccc2N1C(=O)c1cccnc1	0.6	6	84*	0	0.2	38
CCCOc1ccc(N2C(=O)CC(N3CCCC(C(=O)N4CCCC4)C3)C2=O)cc1 (stereo unspecified)	0.9	6	-3	-1	1	7
CCOc1ccc(N(Cc2cc3ccc(C)cc3[nH]c2=O)S(C)(=O)=O)cc1	1	-2	11	0	0.9	4
O=C(Nc1nc(-c2ccc(S(=O)(=O)N3CCCCCC3)cc2)cs1)c1ccccc1	0.3	13	24	-11	0.8	72*
CC(=O)c1ccc(NS(=O)(=O)Cc2ccccc2)cc1	0	8	93*	-10	0.1	97*
O=C(Cn1ccc2ccccc2c1=O)NCCC(=O)N1CCN(c2cccc(C(F)(F)F)c2)CC1	0.8	9	16	-10	0.8	24
Cc1noc(C)c1C(=O)Nc1ccc(F)cc1F	1.1	-1	3	2	1	-6
COc1ccc(OC)c(-n2nnnc2SCC(=O)Nc2nc(C)c(C)s2)c1	0.9	-5	31	2	0.7	7
Cc1cccc(NC(=O)C2NC(=O)CC2c2ccccc2)c1C (stereo unspecified)	0.8	-7	58*	4	0.4	16
CCC(=O)Nc1ccc2nc(C)n(CC(=O)Nc3ccccc3)c(=O)c2c1	0.4	-3	28	4	0.7	58*
CC1CCCC(C)N1C(=O)COC(=O)c1ccc(O)cc1 (stereo unspecified)	0.9	6	-16	-7	1.2	10
O=C(CN(C(=O)Cn1nnc(-c2cccs2)n1)c1ccc2c(c1)OCCO2)NC1CCCCC1	0	5	60*	-7	0.4	99*
CCCCS(=O)(=O)Nc1ccc(Cc2ccncc2)cc1	0	6	100*	-7	0	100*
Cc1nc(Sc2ccccc2)c(C#N)cc1-c1ccccc1	0.3	.	58*	.	0.4	70*
COc1cccc(S(=O)(=O)N2CCN(c3ccccc3F)CC2)c1	0.3	-7	74*	10	0.3	67*
COc1ccc(S(=O)(=O)NCC(c2cccnc2)N2CCN(c3ccccc3)CC2)cc1C (stereo unspecified)	0.1	-24	73*	24	0.3	86*
Nc1nnc(-c2ccccc2)c(-c2ccccc2)n1	1	-26	16	22	0.8	1
CN(C)Cc1nc2c([nH]1)c(=O)n(C)c(=O)n2C	0.9	8	51*	-6	0.5	6
O=C(CN1CCN(Cc2ccccc2Cl)C1=O)NCc1ccco1	0.9	-4	-2	5	1	14
SMILES	CYP2C9 act	sEH act	CYP2C19 inhib	sEH inh	CYP2C19 activ	CYP2C9 inhib
COc1ccc(CNC(=O)CSc2nnnn2Cc2ccccc2)cc1	0.3	-31	79*	31	0.2	73*
COc1ccc(N2CCN(C(CNS(=O)(=O)c3cc(F)ccc3F)c3cccnc3)CC2)cc1 (stereo unspecified)	0.4	9	74*	-8	0.3	57*
Cc1ccc(C)c(-c2cc(C(=O)Nc3sc(C)c(C)c3C(N)=O)c3ccccc3n2)c1	0	-1	41	3	0.6	96*
CCOC(=O)c1c(C)n(CCNC(C)=O)c2ccc(O)cc12	0.6	10	60*	-12	0.4	44
CCN1CCN(C(c2ccccc2)c2nnnn2CCc2ccc(OC)c(OC)c2)CC1 (stereo unspecified)	1.1	6	-10	-6	1.1	-9
Cc1ccccc1OCC(=O)Nn1c(COc2ccccc2)nc2ccccc2c1=O	0	-13	34	14	0.7	100*
CSCSC1=C(C#N)C(c2ccccc2Cl)C(C(C)=O)=C(C)N1 (stereo unspecified)	0.2	0	85*	4	0.2	82*
O=C1c2ccccc2NC(c2cccc(Cl)c2)N1N=C1CCCCCC1 (stereo unspecified)	0.9	6	29	-5	0.7	7
Clc1ccc(-c2nn3c(-c4ccccn4)nnc3s2)c(Cl)c1	0.7	.	35	.	0.7	29
CC1Cc2nc(SCC(=O)N3CCN(c4ccccc4)CC3)n(C)c(=O)c2S1 (stereo unspecified)	0.3	7	67*	-8	0.3	71*
COc1ccccc1-c1noc(-c2ccccc2C(=O)Nc2cccnc2)n1	0.9	6	11	-4	0.9	14
Cc1c(C(=O)N2CCN(c3ccccn3)CC2)sc2ncnc(N3CCN(c4ccccc4)CC3)c12	.	4	.	-4	.	.
CCCCC(=O)Nc1ccc(NC(=O)c2cccnc2)cn1	0.7	8	8	-7	0.9	29
O=C(O)CSc1nnc(Cn2cnc3ccccc32)n1CCc1ccccc1	0.9	-5	-2	4	1	13
CCOC(=O)C1C(=O)CC(C)(O)C(C(=O)OCC)C1/C=C/c1ccccc1 (stereo unspecified)	0.9	-5	14	4	0.9	8
COCCn1c(C)cc(C(=O)CSc2nc3ccccc3o2)c1C	1	0	29	3	0.7	3
c1ccc(C2COC(c3cccs3)=N2)cc1 (stereo unspecified)	0.9	0	62*	-1	0.4	8
O=C(CSCc1ccc(Br)cc1)N1CCOCC1	1	-4	94*	5	0.1	4
O=C(Nc1ccccc1N1CCN(C(=O)c2ccc(Cl)cc2)CC1)c1ccc(Br)cc1	0.2	0	66*	-3	0.3	82*
COC(=O)c1[nH]c2c(c1C)C(=O)CCC2	0.8	17	-6	-17	1.1	17
Cc1ccc(C(=O)CN(C(=O)c2ccc(Cl)cc2)N2C(=O)c3ccccc3C2=O)cc1	0.6	-12	10	12	0.9	43
CCSc1nnc(NC(=O)CSc2nnc(-c3c[nH]c4ccccc34)n2C)s1	0.2	.	30	.	0.7	76*
CCc1ccccc1NC(=O)C(Cc1cccc(OC)c1OC)c1nn[nH]n1 (stereo unspecified)	0.5	-6	0	4	1	50*
CC(C)(C)c1ccc(S(=O)(=O)CC(O)CSc2nc3c(cc2C#N)CCCC3)cc1 (stereo unspecified)	0.2	5	36	-5	0.6	78*
O=[N+]([O-])c1ccc2nc(SCc3ccccc3Cl)sc2c1	0.9	8	26	-6	0.7	12
OC(CN1C2=NCCN2c2ccccc21)c1ccc2c(c1)OCO2 (stereo unspecified)	0.8	.	12	.	0.9	15
